Test results reported in PMC7862700, “An all-to-all approach to the identification of sequence-specific readers for epigenetic DNA modifications on cytosine”.

Key:
Test in all cases: DAPPL (digital affinity profiling via proximity ligation, sequencing); 10 mM Tris-HCl pH 7.5, 50 mM NaCl, 1 mM DTT, 4% glycerol, room temperature, 30 min; GST-TFs on glutathione beads, 16-mer random dsDNA library, 0.1% formaldehyde crosslink after washing; high values mean tight binding
FEV = target: T1, FEV (Homo sapiens, UniProt Q99581 1-238); conditions: protein: recombinant; tags: N-terminal GST; dsDNA, one strand shown
T1 sequence: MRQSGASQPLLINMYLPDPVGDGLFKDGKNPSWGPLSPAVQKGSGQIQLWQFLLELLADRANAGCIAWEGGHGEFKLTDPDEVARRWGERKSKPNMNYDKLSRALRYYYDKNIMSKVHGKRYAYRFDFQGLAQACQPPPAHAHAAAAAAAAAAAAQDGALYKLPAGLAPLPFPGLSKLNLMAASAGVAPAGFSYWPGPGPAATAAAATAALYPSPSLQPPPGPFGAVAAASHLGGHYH
Outline: (§1)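 Binding signal is defined as a hexamer's read frequency for one factor over its frequency for the tag-only sample. To obtain reads, GST-fused human transcription factors were expressed in yeast, captured on glutathione beads, barcoded with DNA and pooled with that sample. Pools met 200 nmole of a 16-mer random double-stranded DNA library in Tris/NaCl/DTT/glycerol buffer for 30 min at room temperature before washing, 0.1% formaldehyde crosslinking, proximity ligation (BsaI/T4 ligase, 1 h, 37 °C), PCR and Illumina NextSeq500 sequencing.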

ETV5 = ETV5 (Homo sapiens, UniProt P41161 1-510); conditions: protein: recombinant; tags: N-terminal GST; dsDNA, one strand shown
Outline: as §1

HSF1 = HSF1 (Homo sapiens, UniProt Q00613 1-529); conditions: protein: recombinant; tags: N-terminal GST; chain copies: 3; dsDNA, one strand shown
Outline: as §1

SPIC = target: T2, SPIC (Homo sapiens, UniProt Q8N5J4 1-248); conditions: protein: recombinant; tags: N-terminal GST; dsDNA, one strand shown
T2 sequence: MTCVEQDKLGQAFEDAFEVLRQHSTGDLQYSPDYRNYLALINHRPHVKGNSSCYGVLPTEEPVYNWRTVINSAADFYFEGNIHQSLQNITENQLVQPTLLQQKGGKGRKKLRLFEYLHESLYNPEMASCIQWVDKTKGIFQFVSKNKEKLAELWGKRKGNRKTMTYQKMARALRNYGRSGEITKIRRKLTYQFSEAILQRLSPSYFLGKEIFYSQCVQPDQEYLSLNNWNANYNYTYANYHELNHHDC
Outline: as §1

ELF4 = ELF4 (Homo sapiens, UniProt Q99607 1-663); conditions: protein: recombinant; tags: N-terminal GST; dsDNA, one strand shown
Outline: as §1

ELK4 = target: T3, ELK4 (Homo sapiens, UniProt P28324-2 1-405); conditions: protein: recombinant; tags: N-terminal GST; dsDNA, one strand shown
T3 sequence: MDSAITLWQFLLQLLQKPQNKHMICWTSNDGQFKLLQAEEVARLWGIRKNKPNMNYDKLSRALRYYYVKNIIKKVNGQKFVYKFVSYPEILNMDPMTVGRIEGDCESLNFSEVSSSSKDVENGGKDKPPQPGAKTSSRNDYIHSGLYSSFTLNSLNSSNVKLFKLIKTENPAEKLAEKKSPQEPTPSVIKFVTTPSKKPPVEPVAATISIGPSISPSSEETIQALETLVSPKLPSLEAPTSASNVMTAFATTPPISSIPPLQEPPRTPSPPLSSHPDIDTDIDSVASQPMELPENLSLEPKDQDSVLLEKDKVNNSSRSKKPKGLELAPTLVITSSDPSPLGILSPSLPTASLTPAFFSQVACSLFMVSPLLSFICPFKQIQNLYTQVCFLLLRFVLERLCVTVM
Outline: as §1

ETV2 = target: T4, ETV2 (Homo sapiens, UniProt O00321 1-342); conditions: protein: recombinant; tags: N-terminal GST; dsDNA, one strand shown
T4 sequence: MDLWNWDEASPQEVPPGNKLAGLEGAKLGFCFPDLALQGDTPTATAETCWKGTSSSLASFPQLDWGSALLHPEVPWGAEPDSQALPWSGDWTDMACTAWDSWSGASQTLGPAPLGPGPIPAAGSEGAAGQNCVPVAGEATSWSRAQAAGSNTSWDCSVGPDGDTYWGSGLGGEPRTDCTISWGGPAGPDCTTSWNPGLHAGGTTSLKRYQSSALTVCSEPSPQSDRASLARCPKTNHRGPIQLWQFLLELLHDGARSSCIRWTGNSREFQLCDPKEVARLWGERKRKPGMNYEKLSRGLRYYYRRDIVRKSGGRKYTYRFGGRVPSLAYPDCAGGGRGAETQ
Outline: as §1

ELF3 = target: T5, ELF3 (Homo sapiens, UniProt P78545 1-371); conditions: protein: recombinant; tags: N-terminal GST; dsDNA, one strand shown
T5 sequence: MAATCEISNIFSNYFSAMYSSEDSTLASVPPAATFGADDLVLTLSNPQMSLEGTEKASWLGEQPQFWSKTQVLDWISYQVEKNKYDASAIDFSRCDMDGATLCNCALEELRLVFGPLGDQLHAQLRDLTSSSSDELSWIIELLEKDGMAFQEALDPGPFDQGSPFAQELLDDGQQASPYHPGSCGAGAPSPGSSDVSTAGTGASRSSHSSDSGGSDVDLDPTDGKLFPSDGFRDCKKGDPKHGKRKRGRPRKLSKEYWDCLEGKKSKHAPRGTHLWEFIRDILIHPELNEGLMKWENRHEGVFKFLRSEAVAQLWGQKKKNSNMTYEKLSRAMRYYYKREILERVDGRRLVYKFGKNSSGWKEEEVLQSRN
Outline: as §1

CRX = CRX (Homo sapiens, UniProt O43186 1-299); conditions: protein: recombinant; tags: N-terminal GST; dsDNA, one strand shown
Outline: as §1

ETV1 = ETV1 (Homo sapiens, UniProt P50549 1-477); conditions: protein: recombinant; tags: N-terminal GST; dsDNA, one strand shown
Outline: as §1

ERF = target: T6, ERF (Homo sapiens, UniProt P50548 1-548); conditions: protein: recombinant; tags: N-terminal GST; dsDNA, one strand shown
T6 sequence: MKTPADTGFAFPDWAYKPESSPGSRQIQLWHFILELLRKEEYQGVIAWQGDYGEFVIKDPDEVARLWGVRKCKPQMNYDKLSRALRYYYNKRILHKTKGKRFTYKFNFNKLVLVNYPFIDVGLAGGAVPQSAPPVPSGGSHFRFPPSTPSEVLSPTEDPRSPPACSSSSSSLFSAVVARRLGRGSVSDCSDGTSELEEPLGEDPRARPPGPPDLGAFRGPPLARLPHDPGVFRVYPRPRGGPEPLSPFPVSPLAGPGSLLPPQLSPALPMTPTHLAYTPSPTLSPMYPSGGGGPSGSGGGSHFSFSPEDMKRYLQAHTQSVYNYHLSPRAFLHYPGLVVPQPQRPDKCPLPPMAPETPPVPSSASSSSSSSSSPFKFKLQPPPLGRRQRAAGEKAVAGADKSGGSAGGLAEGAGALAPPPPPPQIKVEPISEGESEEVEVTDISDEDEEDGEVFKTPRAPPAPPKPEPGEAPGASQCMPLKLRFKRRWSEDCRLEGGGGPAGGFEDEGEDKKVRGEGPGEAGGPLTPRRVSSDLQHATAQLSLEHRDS
Outline: as §1

ETV3L = target: T7, ETV3L (Homo sapiens, UniProt Q6ZN32 1-361); conditions: protein: recombinant; tags: N-terminal GST; dsDNA, one strand shown
T7 sequence: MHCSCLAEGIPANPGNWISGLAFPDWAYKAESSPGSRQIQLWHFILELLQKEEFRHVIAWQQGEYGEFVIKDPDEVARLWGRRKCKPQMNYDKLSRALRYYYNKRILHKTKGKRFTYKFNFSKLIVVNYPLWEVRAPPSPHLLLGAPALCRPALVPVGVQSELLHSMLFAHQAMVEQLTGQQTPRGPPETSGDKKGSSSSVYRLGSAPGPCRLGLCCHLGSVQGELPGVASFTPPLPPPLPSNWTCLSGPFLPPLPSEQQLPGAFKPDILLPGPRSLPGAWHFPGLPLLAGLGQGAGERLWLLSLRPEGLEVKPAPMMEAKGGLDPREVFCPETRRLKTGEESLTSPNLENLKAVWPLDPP
Outline: as §1

ETS2 = target: T8, ETS2 (Homo sapiens, UniProt P15036 1-469); conditions: protein: recombinant; tags: N-terminal GST; dsDNA, one strand shown
T8 sequence: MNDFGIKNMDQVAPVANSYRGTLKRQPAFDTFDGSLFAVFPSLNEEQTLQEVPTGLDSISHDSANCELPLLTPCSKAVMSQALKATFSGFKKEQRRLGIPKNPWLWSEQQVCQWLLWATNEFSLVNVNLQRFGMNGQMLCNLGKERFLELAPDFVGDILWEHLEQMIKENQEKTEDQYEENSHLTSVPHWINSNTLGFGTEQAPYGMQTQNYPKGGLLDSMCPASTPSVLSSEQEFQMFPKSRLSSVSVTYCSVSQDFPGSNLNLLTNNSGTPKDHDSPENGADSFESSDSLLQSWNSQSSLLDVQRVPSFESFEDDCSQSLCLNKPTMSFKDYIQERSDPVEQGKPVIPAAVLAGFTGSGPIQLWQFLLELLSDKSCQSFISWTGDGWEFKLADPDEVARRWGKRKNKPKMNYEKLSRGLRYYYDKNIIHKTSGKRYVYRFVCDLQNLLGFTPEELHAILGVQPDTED
Outline: as §1

SPDEF = target: T9, SPDEF (Homo sapiens, UniProt O95238 1-335); conditions: protein: recombinant; tags: N-terminal GST; dsDNA, one strand shown
T9 sequence: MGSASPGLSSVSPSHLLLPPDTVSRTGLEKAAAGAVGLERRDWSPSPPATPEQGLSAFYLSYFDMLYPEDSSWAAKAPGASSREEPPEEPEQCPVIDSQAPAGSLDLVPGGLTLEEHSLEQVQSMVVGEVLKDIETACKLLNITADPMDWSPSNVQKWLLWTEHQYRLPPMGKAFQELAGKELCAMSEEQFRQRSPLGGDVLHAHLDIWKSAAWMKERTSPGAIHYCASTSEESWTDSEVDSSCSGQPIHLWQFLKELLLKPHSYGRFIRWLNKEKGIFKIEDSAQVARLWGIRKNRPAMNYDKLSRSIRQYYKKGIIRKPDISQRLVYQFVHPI
Outline: as §1

ETV7 = target: T10, ETV7 (Homo sapiens, UniProt Q9Y603 1-341); conditions: protein: recombinant; tags: N-terminal GST; dsDNA, one strand shown
T10 sequence: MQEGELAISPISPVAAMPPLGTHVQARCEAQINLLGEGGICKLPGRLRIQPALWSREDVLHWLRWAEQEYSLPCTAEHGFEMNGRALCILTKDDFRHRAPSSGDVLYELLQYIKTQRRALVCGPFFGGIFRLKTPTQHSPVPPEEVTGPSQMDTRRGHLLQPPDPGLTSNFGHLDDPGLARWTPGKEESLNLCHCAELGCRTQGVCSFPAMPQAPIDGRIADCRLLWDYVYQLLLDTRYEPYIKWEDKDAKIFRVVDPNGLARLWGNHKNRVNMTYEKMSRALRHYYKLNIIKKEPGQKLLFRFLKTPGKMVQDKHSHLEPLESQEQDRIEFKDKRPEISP
Outline: as §1

ELF5 = target: T11, ELF5 (Homo sapiens, UniProt Q9UKW6-2 1-255); conditions: protein: recombinant; tags: N-terminal GST; dsDNA, one strand shown
T11 sequence: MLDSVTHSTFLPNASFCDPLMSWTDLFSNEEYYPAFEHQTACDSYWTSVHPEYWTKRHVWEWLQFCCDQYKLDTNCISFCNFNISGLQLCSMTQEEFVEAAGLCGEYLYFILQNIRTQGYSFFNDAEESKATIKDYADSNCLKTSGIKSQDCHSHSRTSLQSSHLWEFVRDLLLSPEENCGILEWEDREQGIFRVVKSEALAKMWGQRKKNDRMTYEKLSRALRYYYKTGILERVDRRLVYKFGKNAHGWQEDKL
Outline: as §1

ETV3 = target: T12, ETV3 (Homo sapiens, UniProt P41162-2 1-143); conditions: protein: recombinant; tags: N-terminal GST; dsDNA, one strand shown
T12 sequence: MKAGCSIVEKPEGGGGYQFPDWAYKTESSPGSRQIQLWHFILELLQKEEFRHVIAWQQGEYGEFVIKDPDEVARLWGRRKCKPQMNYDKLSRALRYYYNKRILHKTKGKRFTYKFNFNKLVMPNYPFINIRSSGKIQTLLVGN
Outline: as §1

ETV6 = ETV6 (Homo sapiens, UniProt P41212 1-452); conditions: protein: recombinant; tags: N-terminal GST; dsDNA, one strand shown
Outline: as §1

ETV5, sequence (P41161 whole entry): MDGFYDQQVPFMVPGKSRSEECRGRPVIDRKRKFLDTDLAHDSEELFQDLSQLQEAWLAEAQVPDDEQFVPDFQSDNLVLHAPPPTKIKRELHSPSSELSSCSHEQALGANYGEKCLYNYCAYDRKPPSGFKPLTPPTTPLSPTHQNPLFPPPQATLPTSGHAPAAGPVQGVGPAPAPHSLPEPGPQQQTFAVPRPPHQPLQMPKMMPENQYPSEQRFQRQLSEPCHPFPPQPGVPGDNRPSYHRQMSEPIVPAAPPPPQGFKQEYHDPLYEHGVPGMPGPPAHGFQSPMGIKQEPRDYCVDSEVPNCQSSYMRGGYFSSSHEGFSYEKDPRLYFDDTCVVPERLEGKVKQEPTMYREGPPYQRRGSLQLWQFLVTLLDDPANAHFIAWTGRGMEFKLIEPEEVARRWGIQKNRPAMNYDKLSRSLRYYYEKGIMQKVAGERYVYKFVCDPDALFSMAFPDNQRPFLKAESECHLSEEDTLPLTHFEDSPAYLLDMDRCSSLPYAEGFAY
ELF4, sequence (Q99607 whole entry): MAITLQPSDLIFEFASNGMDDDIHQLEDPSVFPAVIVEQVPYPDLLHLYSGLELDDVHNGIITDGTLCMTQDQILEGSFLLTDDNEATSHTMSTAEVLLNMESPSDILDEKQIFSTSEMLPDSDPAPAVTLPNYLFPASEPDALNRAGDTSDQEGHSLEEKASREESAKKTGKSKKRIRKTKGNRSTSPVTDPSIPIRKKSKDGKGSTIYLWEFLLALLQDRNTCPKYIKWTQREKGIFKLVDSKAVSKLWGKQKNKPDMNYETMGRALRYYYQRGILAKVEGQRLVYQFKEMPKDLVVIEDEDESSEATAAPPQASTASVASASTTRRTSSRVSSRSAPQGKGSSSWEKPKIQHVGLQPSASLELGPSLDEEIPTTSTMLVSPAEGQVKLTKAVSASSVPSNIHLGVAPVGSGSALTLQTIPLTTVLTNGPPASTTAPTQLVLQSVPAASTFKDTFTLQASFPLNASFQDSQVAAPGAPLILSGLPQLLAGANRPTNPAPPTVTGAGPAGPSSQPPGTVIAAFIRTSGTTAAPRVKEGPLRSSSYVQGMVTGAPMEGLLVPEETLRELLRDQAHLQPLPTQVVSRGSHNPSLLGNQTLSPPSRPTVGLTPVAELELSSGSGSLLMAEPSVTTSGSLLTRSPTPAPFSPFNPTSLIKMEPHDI
ETV1, sequence (P50549 whole entry): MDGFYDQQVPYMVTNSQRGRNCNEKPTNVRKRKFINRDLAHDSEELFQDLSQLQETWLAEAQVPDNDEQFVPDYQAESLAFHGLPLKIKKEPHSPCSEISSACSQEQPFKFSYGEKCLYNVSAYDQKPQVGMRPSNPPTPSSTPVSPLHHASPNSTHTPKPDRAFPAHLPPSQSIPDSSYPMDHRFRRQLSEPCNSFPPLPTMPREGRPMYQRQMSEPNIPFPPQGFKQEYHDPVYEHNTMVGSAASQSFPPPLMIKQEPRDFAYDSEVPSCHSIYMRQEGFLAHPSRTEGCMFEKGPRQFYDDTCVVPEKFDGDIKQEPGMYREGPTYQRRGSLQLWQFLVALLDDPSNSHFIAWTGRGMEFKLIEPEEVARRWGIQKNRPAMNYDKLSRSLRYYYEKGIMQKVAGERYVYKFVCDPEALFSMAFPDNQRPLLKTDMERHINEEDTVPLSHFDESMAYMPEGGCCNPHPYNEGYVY
HSF1, sequence (Q00613 whole entry): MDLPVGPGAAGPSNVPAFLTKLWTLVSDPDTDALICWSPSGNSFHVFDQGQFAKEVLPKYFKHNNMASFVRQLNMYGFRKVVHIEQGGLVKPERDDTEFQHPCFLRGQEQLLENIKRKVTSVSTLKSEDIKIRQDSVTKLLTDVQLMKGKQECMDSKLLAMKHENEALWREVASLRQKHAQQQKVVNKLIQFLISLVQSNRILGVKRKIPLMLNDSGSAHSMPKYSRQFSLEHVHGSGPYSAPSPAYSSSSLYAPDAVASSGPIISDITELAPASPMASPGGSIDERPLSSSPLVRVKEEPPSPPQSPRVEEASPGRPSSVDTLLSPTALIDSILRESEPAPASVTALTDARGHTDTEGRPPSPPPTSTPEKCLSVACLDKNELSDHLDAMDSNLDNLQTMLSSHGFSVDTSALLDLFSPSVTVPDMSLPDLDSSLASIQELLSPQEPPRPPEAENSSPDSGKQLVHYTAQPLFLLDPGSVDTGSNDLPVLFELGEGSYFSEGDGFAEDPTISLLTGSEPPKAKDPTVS
CRX, sequence (O43186 whole entry): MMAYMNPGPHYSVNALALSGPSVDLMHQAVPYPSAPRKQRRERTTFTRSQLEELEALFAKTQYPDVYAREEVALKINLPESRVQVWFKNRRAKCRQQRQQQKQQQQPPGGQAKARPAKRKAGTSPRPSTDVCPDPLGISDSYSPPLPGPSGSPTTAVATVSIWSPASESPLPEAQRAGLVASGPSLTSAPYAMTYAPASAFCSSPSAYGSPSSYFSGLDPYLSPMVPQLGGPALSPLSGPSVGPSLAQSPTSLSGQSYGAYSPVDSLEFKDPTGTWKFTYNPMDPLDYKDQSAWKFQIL
ETV6, sequence (P41212 whole entry): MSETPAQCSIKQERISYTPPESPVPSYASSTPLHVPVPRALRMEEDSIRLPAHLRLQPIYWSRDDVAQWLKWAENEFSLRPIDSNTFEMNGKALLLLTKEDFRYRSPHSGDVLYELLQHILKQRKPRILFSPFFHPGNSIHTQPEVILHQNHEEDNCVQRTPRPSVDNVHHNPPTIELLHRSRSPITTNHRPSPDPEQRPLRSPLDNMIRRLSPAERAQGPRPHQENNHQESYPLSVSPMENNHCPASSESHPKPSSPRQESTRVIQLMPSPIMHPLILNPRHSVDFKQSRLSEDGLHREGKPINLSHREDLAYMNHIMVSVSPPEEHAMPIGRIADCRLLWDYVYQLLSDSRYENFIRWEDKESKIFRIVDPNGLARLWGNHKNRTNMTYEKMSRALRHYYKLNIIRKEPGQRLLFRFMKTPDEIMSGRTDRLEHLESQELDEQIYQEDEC

**Q.** With ATGGAA as the sequence, how does the binding signal (FEV) read?
**A.** 1.16 fold enrichment (6-mer frequency, TF over GST control)

**Q.** What about the binding signal (ETV5) of the same sequence?
**A.** 1.16 fold enrichment (6-mer frequency, TF over GST control)

**Q.** What about the binding signal (HSF1) of the same sequence?
**A.** 1.86 fold enrichment (6-mer frequency, TF over GST control)

**Q.** What about the binding signal (SPIC) of the same sequence?
**A.** 1.22 fold enrichment (6-mer frequency, TF over GST control)

**Q.** What about the binding signal (ELF4) of the same sequence?
**A.** 1.19 fold enrichment (6-mer frequency, TF over GST control)

**Q.** And the binding signal (ELK4)?
**A.** 1.13 fold enrichment (6-mer frequency, TF over GST control)

**Q.** What about the binding signal (ETV2) of the same sequence?
**A.** 1.26 fold enrichment (6-mer frequency, TF over GST control)

**Q.** What about the binding signal (ELF3) of the same sequence?
**A.** 1.16 fold enrichment (6-mer frequency, TF over GST control)

**Q.** What about the binding signal (CRX) of the same sequence?
**A.** 1.22 fold enrichment (6-mer frequency, TF over GST control)

**Q.** And the binding signal (ETV1)?
**A.** 1.24 fold enrichment (6-mer frequency, TF over GST control)

**Q.** And the binding signal (ERF)?
**A.** 1.23 fold enrichment (6-mer frequency, TF over GST control)

**Q.** And the binding signal (ETV3L)?
**A.** 1.18 fold enrichment (6-mer frequency, TF over GST control)

**Q.** What about the binding signal (ETS2) of the same sequence?
**A.** 1.23 fold enrichment (6-mer frequency, TF over GST control)

**Q.** What about the binding signal (SPDEF) of the same sequence?
**A.** 1.2 fold enrichment (6-mer frequency, TF over GST control)

**Q.** What about the binding signal (ETV7) of the same sequence?
**A.** 1.35 fold enrichment (6-mer frequency, TF over GST control)

**Q.** And the binding signal (ELF5)?
**A.** 1.13 fold enrichment (6-mer frequency, TF over GST control)

**Q.** And the binding signal (ETV3)?
**A.** 1.2 fold enrichment (6-mer frequency, TF over GST control)

**Q.** What about the binding signal (ETV6) of the same sequence?
**A.** 1.28 fold enrichment (6-mer frequency, TF over GST control)
